This passage reports growth results from PubChem BioAssay (NCI).

Test systems include HCT-15 colon; HT29 colon; SNB-75 CNS; SNB-19 CNS; U251 CNS; PC-3 prostate; SK-MEL-5 melanoma; UACC-62 melanoma; LOX IMVI melanoma; SK-MEL-28 melanoma; SK-MEL-2 melanoma; EKVX NSCLC; SN12C renal; UO-31 renal; TK-10 renal; ACHN renal; CAKI-1 renal; CCRF-CEM leukemia; MOLT-4 leukemia; A498 renal.
Assay in all cases: NCI-60 one-dose screen, 48 h (100 = growth as untreated, 0 = no growth, -100 = all killed)
Holding throughout (details): 10 µM unless noted

Compounds without any hit were thinned out: in the full panel of roughly 83,000, 20% have a hit.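 Testing used 96-well plates and a 48-hour single-concentration exposure. Example: -40 means 40% of the starting cells died.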 A number with no mark means an inactive call. Activity calls are given as the source filed them. The calls were made as follows: active = growth percent below 10; inactive = the rest.

On to `Cc1[nH]c(-c2nc3ccccc3[nH]2)c(C)c1C(=O)NNc1ccc(Cl)cc1`, for which the growth is 94.1% with HCT-15 colon; 104% in the test with HT29 colon; 87.1% with SNB-75 CNS; 87.1% in the test with SNB-19 CNS; 103% in the test on U251 CNS; 85.6% in the test with PC-3 prostate. In addition, the growth in the test on SK-MEL-5 melanoma was 98.2%; in the test on UACC-62 melanoma it was 90.2%; in the test on LOX IMVI melanoma, 93.6%; in the test on SK-MEL-28 melanoma it was 99.6%; with SK-MEL-2 melanoma, 103%; in the test with EKVX NSCLC it was 94.2%. Besides, the growth with SN12C renal was 90.7%; in the test on UO-31 renal, 72.5%; with TK-10 renal, 106%; with ACHN renal, 102%; in the test with CAKI-1 renal it was 80.2%; in the test with CCRF-CEM leukemia, 94.6%. Besides, in the test with MOLT-4 leukemia, the growth was 81.6%.
Turning to `N#Cc1c(NC(=O)c2ccc(Br)cc2)sc2c1CCCC2`, the growth in the test on HCT-15 colon was 22.2%; in the test on HT29 colon, 15.8%; with SNB-75 CNS, 13.6%; in the test on SNB-19 CNS, 38.5%; in the test on U251 CNS, 31.2%; with PC-3 prostate it was 28.9%. For the same molecule, the growth was 9.6% (active) in the test with SK-MEL-5 melanoma; 29.1% with UACC-62 melanoma; 38.7% in the test on LOX IMVI melanoma; 59% with SK-MEL-28 melanoma; 37% in the test on SK-MEL-2 melanoma; 37% in the test on EKVX NSCLC. Besides, the growth with SN12C renal is 45.7%; with UO-31 renal, 63%; in the test on TK-10 renal, 72.7%; in the test on ACHN renal, 47.6%; with CAKI-1 renal, 54.3%; with CCRF-CEM leukemia it was 20.4%. For the same molecule, the growth in the test on MOLT-4 leukemia was 32.5%.
In the case of `N=C(N)c1ccc(-c2ccc(/C=C/c3ccccc3)s2)cc1`, the growth with HCT-15 colon was -54% (active); in the test on HT29 colon it was -2.42% (active); with SNB-75 CNS it was 24.3%; in the test on SNB-19 CNS, 24.3%; in the test with U251 CNS, -46.6% (active); in the test with PC-3 prostate, 52.7%. The growth with SK-MEL-5 melanoma was 81.3%; with UACC-62 melanoma, 86.2%; with LOX IMVI melanoma, -82.1% (active); in the test on SK-MEL-28 melanoma, 80.8%; in the test on SK-MEL-2 melanoma, 102%; in the test with EKVX NSCLC, 71.2%. Also, the growth is -31.8% (active) with SN12C renal; 63.1% in the test with UO-31 renal; 98.5% in the test with TK-10 renal; -5.84% (active) in the test with ACHN renal; 32.5% in the test with CAKI-1 renal; 1.58% (active) in the test on CCRF-CEM leukemia. Further, the growth in the test with MOLT-4 leukemia was -21% (active).
As to `O=C1N/C(=N/O)S/C1=C/c1cn(-c2ccccc2)nc1-c1ccccc1`, the growth with HCT-15 colon was 86.5%; with HT29 colon it was 112%; in the test with SNB-75 CNS, 70.6%; with SNB-19 CNS, 107%; with U251 CNS it was 97%; with PC-3 prostate, 89.3%. Besides, the growth in the test on SK-MEL-5 melanoma is 102%; with UACC-62 melanoma, 102%; in the test with LOX IMVI melanoma, 68.6%; with SK-MEL-28 melanoma, 113%; in the test on SK-MEL-2 melanoma, 100%; in the test with EKVX NSCLC, 87.7%. Further, the growth in the test on SN12C renal is 96.1%; in the test on UO-31 renal, 57.5%; in the test on TK-10 renal, 108%; in the test on ACHN renal, 100%; in the test with CAKI-1 renal, 77.2%; in the test with A498 renal it was 85.6%. The growth with MOLT-4 leukemia is 91.9%.
As to `NS(=O)(=O)Oc1ccc(-c2sc3cc(O)ccc3c2C(=O)c2ccc(OCCN3CCCCC3)cc2)cc1`, the growth was 36.2% with HCT-15 colon; 0.722% (active) with HT29 colon; 39.6% with SNB-75 CNS; 78.2% in the test on SNB-19 CNS; 21.9% in the test with U251 CNS; 69.9% in the test on PC-3 prostate. In addition, the growth with SK-MEL-5 melanoma is 46.2%; with UACC-62 melanoma, -47.2% (active); in the test on LOX IMVI melanoma, 34.4%; in the test with SK-MEL-28 melanoma, 23.6%; in the test with SK-MEL-2 melanoma, 84%; in the test on EKVX NSCLC, 72.3%. The growth in the test with SN12C renal was 69.1%; with UO-31 renal, 43.6%; in the test on TK-10 renal, 72.4%; in the test with ACHN renal, 60.9%; in the test on CAKI-1 renal, 49.3%; in the test with CCRF-CEM leukemia, 25.9%. Besides, in the test with MOLT-4 leukemia, the growth is 11%.
Regarding `COc1ccc(/C=C(\C#N)n2nnc3ccccc32)cc1`, the growth in the test on HCT-15 colon is 8.56% (active); in the test on HT29 colon, 11%; with SNB-75 CNS, -31.7% (active); in the test on SNB-19 CNS it was 23%; in the test on U251 CNS, 17.6%; with PC-3 prostate, 15.8%. Moreover, the growth is 6.7% (active) in the test with SK-MEL-5 melanoma; 21.4% with UACC-62 melanoma; 2.08% (active) in the test with LOX IMVI melanoma; 36.2% in the test with SK-MEL-28 melanoma; 38.5% in the test with SK-MEL-2 melanoma; 24.1% in the test on EKVX NSCLC. Also, the growth in the test with SN12C renal was 18.9%; with UO-31 renal, 33.2%; in the test with TK-10 renal, 44%; in the test on ACHN renal, 23%; in the test on CAKI-1 renal it was 25%; in the test with CCRF-CEM leukemia, 18.8%. The growth with MOLT-4 leukemia was 18.7%.
Consider `O=c1[nH]c(NCc2nnnn2-c2ccc(Br)cc2)nc2sc3c(c12)CCCC3`, for which the growth in the test with HCT-15 colon is 98%; in the test with HT29 colon it was 95.5%; in the test on SNB-75 CNS, 93.2%; in the test with SNB-19 CNS it was 96.1%; in the test with U251 CNS, 83.8%; in the test on PC-3 prostate, 84.4%. Also, the growth in the test on SK-MEL-5 melanoma was 99.5%; in the test on UACC-62 melanoma, 87.1%; with LOX IMVI melanoma it was 95.8%; in the test with SK-MEL-28 melanoma it was 112%; with SK-MEL-2 melanoma, 108%; in the test with EKVX NSCLC, 96.3%. The growth in the test on SN12C renal was 97.6%; in the test on UO-31 renal it was 77.9%; in the test with TK-10 renal, 98.1%; with ACHN renal it was 98.9%; with CAKI-1 renal it was 89.6%; with A498 renal it was 84.6%. Moreover, the growth with MOLT-4 leukemia was 76.9%.
On to `CCCN1CCN(c2ccc3nc(-c4ccc5nc(-c6cc(OC)c(OC)c(OC)c6)[nH]c5c4)[nH]c3c2)CC1`, for which the growth in the test with HCT-15 colon was 99.5%; in the test with HT29 colon, 58%; in the test on SNB-75 CNS, 43.6%; with SNB-19 CNS it was 69.8%; in the test on U251 CNS, 66.3%; in the test with PC-3 prostate it was 70.7%. For the same molecule, the growth in the test with SK-MEL-5 melanoma is 41.3%; in the test with UACC-62 melanoma, 35.8%; with LOX IMVI melanoma it was 67.3%; in the test on SK-MEL-28 melanoma, 57.8%; with SK-MEL-2 melanoma it was 70.9%; with EKVX NSCLC it was 109%. Further, the growth in the test with SN12C renal is 85.4%; in the test with UO-31 renal it was 86.5%; with TK-10 renal, 125%; in the test on ACHN renal, 96.4%; with CAKI-1 renal, 105%; with CCRF-CEM leukemia, 41.2%. Further, in the test with MOLT-4 leukemia, the growth was 62.6%.
